According to the supplement of paper PMC11732987, “Enantioselective OTUD7B fragment discovery through chemoproteomics screening and high-throughput optimisation” (Communications Chemistry, 2025):

Assays:
Assay in all cases: log2 ratio of Biotin-Ahx-Ub-VS probe labelling (fragment/DMSO); higher = less target engagement (more negative = stronger competition), active = hit call of the paper (q ≤ 0.05, log2 ratio ≤ -1)
Settings in all cases: compound concentration: 200 uM; treatment time: 3 h
[1] = target: USP34 (UniProt Q70CQ2)
Sequence of USP34 (Q70CQ2 whole entry, the tested form may be a part): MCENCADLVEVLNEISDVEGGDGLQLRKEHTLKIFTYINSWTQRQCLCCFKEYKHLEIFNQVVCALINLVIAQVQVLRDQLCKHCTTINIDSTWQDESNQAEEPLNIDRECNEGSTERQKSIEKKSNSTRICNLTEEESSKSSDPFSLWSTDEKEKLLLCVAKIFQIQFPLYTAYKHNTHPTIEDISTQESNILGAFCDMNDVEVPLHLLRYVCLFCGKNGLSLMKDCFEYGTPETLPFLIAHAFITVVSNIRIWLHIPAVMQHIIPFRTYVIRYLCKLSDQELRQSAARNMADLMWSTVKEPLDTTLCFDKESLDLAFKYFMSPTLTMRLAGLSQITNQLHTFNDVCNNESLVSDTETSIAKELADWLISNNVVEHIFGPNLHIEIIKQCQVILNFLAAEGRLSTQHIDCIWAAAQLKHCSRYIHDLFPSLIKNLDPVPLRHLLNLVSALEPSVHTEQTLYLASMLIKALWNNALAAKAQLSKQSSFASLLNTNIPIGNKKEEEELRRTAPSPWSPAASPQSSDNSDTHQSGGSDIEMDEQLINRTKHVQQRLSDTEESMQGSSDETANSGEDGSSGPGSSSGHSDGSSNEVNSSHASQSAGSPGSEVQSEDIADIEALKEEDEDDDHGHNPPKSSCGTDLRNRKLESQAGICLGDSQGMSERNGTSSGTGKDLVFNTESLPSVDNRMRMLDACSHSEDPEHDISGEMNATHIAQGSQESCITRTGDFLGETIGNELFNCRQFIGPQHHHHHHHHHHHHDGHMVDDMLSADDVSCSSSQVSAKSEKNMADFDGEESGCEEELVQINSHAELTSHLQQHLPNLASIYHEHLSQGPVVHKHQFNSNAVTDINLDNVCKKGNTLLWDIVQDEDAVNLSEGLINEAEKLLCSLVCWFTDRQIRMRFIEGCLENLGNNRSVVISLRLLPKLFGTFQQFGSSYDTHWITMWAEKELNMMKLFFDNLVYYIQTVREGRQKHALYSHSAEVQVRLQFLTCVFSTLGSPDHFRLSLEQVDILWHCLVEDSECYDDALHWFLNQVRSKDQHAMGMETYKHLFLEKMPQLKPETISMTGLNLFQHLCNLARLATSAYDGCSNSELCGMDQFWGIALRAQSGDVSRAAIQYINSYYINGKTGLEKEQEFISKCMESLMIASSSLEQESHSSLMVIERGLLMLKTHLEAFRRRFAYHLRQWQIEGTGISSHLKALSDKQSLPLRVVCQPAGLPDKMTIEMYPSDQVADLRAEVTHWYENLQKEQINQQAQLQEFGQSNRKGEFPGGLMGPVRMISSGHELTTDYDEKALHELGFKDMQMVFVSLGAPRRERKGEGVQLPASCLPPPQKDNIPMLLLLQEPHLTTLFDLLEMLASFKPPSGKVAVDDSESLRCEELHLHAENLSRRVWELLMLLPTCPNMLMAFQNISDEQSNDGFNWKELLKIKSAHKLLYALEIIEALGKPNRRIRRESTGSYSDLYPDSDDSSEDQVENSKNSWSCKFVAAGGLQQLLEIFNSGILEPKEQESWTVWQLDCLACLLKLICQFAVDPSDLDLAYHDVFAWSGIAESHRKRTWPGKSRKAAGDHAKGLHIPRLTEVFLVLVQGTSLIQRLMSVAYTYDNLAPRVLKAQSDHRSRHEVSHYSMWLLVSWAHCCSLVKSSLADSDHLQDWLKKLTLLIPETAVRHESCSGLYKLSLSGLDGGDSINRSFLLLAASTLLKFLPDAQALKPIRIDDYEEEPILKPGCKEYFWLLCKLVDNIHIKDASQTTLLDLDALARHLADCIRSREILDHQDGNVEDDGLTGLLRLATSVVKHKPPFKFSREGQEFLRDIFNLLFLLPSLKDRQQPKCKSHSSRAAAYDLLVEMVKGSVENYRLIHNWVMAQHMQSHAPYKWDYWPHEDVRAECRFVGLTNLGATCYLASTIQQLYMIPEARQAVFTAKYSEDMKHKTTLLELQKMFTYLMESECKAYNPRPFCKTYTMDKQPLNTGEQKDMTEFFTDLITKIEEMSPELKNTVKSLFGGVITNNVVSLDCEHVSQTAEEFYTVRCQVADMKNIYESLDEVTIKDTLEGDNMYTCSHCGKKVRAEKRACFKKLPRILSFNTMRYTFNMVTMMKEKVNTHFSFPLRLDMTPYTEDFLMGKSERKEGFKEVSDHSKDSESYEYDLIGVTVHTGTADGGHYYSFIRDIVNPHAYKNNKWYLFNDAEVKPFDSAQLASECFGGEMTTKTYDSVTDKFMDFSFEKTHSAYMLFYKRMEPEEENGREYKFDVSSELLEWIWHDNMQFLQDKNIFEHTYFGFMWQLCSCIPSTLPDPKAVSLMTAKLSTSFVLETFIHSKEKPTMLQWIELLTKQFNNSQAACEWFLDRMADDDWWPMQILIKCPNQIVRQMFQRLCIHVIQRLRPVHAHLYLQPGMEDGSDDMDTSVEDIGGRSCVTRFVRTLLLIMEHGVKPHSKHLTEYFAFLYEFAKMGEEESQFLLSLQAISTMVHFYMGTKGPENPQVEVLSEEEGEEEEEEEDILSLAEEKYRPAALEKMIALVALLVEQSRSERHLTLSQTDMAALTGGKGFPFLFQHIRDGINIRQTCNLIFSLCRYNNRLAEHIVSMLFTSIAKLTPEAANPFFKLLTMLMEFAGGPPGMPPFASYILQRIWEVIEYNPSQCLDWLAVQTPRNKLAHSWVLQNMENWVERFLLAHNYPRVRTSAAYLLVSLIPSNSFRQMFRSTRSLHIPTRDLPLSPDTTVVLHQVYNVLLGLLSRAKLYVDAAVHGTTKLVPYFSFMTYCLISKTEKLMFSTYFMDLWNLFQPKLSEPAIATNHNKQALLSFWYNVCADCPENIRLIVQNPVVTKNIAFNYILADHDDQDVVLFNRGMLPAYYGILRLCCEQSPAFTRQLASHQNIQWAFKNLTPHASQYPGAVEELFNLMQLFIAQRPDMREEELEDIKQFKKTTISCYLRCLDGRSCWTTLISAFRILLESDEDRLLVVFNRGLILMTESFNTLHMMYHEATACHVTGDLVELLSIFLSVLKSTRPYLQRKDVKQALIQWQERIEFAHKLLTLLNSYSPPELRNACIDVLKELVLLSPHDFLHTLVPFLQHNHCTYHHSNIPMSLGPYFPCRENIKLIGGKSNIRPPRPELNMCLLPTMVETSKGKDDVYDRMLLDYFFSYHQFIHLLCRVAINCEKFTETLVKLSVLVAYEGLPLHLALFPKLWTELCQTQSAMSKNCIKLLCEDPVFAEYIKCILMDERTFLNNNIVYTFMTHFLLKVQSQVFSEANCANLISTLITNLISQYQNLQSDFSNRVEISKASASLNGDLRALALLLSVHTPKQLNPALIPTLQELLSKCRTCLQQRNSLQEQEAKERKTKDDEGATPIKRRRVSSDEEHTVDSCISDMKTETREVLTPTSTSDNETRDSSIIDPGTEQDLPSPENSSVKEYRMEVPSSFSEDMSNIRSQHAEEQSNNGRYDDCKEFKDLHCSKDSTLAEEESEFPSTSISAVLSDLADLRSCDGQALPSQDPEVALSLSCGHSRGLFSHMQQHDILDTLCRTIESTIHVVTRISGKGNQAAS
Outline: (§1)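 Labelled DUBs from HEK293T lysate were NeutrAvidin-enriched, digested with LysC and trypsin, and run by diaPASEF LC-MS/MS. Before that, each 495 µg sample in Tris/CHAPS/IGEPAL buffer with protease inhibitors was treated in triplicate with fragment at 200 µM or vehicle for 3 h, then with Biotin-Ahx-Ub-VS at 0.5 µM final for 1 h. Values are average log2 ratios of fragment over vehicle by unpaired t-test, based on global-median-normalised Spectronaut label-free quantities from proteins with ≥2 unique peptides.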

[2] = target: T1, USP36 (UniProt Q9P275)
T1 sequence (whole entry): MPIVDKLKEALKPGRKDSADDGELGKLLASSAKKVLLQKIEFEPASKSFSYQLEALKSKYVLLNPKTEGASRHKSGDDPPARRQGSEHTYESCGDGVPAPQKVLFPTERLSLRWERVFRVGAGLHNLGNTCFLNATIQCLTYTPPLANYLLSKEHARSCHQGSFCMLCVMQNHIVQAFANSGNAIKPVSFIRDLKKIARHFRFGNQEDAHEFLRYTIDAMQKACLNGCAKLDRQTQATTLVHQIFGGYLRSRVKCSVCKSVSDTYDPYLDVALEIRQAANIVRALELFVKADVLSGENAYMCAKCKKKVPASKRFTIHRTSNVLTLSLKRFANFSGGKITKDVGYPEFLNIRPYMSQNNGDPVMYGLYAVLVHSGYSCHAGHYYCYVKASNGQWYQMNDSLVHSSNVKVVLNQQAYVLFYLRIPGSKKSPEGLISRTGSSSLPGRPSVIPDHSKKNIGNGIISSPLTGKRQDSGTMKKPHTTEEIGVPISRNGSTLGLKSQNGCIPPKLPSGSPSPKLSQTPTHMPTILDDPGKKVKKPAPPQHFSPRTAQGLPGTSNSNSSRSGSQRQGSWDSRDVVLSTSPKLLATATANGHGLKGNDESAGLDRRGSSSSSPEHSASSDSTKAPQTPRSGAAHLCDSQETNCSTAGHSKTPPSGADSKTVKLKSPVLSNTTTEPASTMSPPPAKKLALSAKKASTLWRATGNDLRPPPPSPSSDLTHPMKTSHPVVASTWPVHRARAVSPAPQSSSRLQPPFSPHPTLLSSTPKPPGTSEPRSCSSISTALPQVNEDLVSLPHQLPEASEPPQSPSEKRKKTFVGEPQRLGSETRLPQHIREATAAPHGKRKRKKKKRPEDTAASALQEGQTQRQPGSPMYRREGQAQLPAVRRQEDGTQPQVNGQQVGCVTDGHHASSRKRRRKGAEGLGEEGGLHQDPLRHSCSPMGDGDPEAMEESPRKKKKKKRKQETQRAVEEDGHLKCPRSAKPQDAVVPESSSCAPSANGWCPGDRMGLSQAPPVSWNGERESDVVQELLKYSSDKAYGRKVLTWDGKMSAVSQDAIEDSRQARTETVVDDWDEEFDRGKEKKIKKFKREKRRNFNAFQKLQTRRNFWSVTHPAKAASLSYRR
Outline: as §1

[3] = target: T2, USP38 (UniProt Q8NB14)
T2 sequence (whole entry): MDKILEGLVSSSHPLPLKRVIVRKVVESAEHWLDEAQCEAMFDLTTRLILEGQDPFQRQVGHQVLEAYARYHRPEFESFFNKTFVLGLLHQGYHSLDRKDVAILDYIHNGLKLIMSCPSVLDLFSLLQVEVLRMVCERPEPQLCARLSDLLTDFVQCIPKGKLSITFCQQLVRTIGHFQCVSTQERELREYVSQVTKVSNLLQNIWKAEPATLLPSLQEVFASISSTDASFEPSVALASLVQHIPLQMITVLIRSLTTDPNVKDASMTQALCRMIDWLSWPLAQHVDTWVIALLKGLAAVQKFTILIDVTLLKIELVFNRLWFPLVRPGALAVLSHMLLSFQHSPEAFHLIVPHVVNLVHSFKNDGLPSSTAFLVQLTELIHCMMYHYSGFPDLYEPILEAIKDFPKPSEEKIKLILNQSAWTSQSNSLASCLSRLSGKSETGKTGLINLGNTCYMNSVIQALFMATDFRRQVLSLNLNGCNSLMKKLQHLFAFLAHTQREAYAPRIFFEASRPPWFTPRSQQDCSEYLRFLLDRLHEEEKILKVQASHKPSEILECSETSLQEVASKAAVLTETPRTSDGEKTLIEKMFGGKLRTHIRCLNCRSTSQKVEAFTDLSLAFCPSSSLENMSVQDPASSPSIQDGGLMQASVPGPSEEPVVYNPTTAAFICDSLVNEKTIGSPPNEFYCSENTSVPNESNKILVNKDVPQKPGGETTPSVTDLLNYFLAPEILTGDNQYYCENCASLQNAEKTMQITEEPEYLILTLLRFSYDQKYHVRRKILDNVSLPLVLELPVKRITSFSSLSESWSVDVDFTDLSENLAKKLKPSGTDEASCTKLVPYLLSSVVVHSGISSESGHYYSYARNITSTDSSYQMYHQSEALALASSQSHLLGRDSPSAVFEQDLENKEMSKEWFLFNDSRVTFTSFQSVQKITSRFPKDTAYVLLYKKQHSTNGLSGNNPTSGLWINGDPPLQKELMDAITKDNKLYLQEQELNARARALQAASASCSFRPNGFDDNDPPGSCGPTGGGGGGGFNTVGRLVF
Outline: as §1

[4] = target: T3, USP39 (UniProt Q53GS9)
T3 sequence (whole entry): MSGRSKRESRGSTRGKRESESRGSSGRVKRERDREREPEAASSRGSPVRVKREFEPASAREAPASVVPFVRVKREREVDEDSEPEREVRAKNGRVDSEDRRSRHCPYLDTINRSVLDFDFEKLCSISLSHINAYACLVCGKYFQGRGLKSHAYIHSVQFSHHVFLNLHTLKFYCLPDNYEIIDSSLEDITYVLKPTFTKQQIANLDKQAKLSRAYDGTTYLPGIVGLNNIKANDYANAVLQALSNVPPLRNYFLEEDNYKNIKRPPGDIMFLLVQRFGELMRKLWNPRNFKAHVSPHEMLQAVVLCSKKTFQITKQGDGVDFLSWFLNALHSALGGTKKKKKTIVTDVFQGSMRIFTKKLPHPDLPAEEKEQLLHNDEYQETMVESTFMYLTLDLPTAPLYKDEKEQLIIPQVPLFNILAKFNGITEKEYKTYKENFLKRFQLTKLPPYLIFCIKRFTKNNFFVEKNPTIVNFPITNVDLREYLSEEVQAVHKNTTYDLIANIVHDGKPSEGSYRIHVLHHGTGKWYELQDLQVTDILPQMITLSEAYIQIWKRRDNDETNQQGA
Outline: as §1

[5] = target: T4, USP4 (UniProt Q13107)
T4 sequence (whole entry): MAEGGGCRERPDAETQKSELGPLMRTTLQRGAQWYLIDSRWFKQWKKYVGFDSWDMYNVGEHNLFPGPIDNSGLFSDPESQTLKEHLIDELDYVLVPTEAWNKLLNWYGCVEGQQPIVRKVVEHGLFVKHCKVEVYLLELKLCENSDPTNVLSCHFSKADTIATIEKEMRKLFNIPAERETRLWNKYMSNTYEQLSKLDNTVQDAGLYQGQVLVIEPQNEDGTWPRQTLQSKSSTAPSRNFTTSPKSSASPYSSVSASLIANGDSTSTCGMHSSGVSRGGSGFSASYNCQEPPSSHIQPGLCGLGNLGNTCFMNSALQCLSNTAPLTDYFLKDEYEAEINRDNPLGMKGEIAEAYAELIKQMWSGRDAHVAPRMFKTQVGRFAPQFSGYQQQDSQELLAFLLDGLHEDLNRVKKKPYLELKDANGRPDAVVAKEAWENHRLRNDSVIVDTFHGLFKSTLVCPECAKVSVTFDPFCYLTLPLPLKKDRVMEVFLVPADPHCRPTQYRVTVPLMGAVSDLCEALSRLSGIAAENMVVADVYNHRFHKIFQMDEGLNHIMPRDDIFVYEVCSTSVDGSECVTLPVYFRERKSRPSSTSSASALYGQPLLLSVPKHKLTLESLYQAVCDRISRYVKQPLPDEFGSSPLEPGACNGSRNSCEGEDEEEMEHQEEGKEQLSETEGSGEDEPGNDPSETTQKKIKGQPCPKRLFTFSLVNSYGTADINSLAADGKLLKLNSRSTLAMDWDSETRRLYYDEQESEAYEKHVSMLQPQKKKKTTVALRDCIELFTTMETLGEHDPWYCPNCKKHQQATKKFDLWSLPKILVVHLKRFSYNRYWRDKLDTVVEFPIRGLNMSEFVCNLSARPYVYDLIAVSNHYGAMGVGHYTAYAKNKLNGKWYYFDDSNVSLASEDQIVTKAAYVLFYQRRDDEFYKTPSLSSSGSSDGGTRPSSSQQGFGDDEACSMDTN
Outline: as §1

Measured: log2 ratio of Biotin-Ahx-Ub-VS probe labelling

CNC(=O)C1CCN(C(=O)CCl)CC1
inactive: [1] -0.0658 | [2] -0.083 | [3] 0.119 | [4] 0.229 | [5] -0.146
